Assay [1] concerns the target Serine/threonine-protein kinase MARK2 (Homo sapiens) (UniProt Q7KZI7). The following applies: at 1 µM.
Assay [2] concerns the target PAS domain-containing serine/threonine-protein kinase (Homo sapiens) (UniProt Q96RG2). The following applies: at 0.1 µM.
Assay [3] has the same target. Conditions: at 1 µM.
The target in assay [4] is Phosphorylase b kinase gamma catalytic chain, skeletal muscle/heart isoform (Homo sapiens) (UniProt Q16816). The following applies: at 0.1 µM.
Assay [5] shares this target. Conditions: at 1 µM.
Assay [6] concerns the target T1, Phosphorylase b kinase gamma catalytic chain, liver/testis isoform (Homo sapiens) (UniProt P15735).
T1 sequence (whole entry): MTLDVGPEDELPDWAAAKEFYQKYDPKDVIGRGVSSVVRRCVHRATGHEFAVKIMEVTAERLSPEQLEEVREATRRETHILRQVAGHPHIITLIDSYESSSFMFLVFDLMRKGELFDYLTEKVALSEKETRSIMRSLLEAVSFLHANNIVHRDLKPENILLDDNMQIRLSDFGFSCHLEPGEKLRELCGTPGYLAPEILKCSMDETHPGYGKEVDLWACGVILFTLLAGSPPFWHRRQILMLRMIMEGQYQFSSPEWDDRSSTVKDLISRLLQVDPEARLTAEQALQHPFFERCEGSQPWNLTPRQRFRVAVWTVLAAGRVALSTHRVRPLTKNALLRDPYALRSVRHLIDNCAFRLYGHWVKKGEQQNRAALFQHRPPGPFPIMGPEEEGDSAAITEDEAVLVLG
Conditions: at 0.1 µM.

For assay [7], the target named is T1, Phosphorylase b kinase gamma catalytic chain, liver/testis isoform (Homo sapiens). Conditions: at 1 µM.
For assay [8], the target named is Serine/threonine-protein kinase pim-1 (Homo sapiens) (UniProt P11309). Conditions: at 0.1 µM.
Assay [9] has the same target. The following applies: at 1 µM.
The target of assay [10] is Serine/threonine-protein kinase pim-2 (Homo sapiens) (UniProt Q9P1W9). Conditions: at 0.1 µM.
Assay [11] shares this target. The following applies: at 1 µM.
For assay [12], the target named is Serine/threonine-protein kinase pim-3 (Homo sapiens) (UniProt Q86V86). The following applies: at 0.1 µM.
Assay [13] has the same target. Conditions: at 1 µM.
Assay [14] addresses T2, MAP kinase-activated protein kinase 5 (Homo sapiens) (UniProt Q8IW41).
T2 sequence (whole entry): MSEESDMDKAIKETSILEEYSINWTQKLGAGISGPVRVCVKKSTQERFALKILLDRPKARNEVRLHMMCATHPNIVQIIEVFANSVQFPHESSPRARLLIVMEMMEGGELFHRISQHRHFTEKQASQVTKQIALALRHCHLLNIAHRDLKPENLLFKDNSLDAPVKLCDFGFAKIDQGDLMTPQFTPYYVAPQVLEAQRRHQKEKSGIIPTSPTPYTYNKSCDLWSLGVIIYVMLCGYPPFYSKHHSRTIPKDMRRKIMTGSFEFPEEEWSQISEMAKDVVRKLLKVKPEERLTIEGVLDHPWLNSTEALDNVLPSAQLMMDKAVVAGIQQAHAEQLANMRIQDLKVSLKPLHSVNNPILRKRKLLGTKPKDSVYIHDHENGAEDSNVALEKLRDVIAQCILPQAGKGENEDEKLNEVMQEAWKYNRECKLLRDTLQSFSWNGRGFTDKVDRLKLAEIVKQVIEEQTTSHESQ
The following applies: at 0.1 µM.

For assay [15], the target named is T2, MAP kinase-activated protein kinase 5 (Homo sapiens). Conditions: at 1 µM.
Assay [16] concerns the target Serine/threonine-protein kinase SIK1 (Homo sapiens) (UniProt P57059). Conditions: at 0.1 µM.
Assay [17] shares this target. The following applies: at 1 µM.
In assay [18] the target is Serine/threonine-protein kinase SIK2 (Homo sapiens) (UniProt Q9H0K1). The following applies: at 0.1 µM.
The target is the same in assay [19]. The following applies: at 1 µM.
The target in assay [20] is T3, Serine/threonine-protein kinase TBK1 (Homo sapiens) (UniProt Q9UHD2).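 Further: values are the mean TBK1 inhibition, taken from the GSK PKIS screening data.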
T3 sequence (whole entry): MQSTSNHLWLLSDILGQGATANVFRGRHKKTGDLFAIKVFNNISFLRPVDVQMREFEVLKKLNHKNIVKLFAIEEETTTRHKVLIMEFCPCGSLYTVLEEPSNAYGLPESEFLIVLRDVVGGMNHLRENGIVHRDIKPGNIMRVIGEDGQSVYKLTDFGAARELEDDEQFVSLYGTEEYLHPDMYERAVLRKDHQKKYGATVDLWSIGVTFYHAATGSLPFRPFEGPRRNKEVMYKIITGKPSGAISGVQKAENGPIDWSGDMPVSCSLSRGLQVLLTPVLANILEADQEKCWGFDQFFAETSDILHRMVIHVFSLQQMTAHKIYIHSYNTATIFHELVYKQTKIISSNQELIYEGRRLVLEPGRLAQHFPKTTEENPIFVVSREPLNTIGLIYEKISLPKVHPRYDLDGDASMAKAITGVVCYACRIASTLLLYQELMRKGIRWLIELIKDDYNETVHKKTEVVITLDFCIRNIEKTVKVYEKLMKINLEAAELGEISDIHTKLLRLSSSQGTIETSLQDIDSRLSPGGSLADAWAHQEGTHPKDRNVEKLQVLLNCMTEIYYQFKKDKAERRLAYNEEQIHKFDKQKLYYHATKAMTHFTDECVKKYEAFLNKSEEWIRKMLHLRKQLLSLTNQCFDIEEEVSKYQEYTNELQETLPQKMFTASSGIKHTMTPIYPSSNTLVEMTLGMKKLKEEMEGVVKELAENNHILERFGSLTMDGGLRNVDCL
Conditions: at 0.1 µM.

Sequence of PAS domain-containing serine/threonine-protein kinase (Homo sapiens) (Q96RG2 whole entry, the tested form may be a part): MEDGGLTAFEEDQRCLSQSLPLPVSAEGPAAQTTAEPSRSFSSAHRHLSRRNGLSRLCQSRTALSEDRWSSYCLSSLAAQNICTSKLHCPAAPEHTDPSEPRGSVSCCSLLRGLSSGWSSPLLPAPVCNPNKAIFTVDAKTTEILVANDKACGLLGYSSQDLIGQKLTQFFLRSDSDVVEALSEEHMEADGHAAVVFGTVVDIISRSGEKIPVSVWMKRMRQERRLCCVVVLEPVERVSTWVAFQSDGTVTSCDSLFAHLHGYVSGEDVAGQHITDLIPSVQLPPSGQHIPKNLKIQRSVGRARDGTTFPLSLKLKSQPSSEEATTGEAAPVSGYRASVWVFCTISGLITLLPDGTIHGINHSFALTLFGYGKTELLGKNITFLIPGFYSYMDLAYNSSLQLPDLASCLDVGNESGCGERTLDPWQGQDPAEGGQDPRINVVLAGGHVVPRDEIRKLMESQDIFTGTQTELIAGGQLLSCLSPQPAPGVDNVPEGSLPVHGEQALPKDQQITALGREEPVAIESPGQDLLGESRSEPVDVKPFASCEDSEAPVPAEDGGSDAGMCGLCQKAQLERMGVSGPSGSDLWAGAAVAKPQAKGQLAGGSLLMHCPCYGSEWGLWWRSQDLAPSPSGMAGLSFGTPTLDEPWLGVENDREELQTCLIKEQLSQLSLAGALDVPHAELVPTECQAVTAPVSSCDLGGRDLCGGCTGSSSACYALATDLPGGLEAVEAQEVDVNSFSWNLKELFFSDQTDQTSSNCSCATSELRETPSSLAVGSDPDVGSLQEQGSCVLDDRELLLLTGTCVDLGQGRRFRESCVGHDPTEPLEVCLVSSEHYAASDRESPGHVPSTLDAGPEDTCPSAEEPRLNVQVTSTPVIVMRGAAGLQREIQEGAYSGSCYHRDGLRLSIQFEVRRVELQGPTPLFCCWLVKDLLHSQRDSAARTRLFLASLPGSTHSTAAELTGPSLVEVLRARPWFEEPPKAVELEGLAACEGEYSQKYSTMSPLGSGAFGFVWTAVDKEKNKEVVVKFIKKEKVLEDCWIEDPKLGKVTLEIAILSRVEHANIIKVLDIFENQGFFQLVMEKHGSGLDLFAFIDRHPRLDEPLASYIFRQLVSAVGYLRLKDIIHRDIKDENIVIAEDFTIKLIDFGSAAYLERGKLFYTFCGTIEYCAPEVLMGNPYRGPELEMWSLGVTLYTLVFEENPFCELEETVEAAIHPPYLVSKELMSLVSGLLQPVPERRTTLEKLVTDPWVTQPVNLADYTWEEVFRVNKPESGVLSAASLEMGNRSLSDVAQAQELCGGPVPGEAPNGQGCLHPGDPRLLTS
Sequence of Serine/threonine-protein kinase MARK2 (Homo sapiens) (Q7KZI7 whole entry, the tested form may be a part): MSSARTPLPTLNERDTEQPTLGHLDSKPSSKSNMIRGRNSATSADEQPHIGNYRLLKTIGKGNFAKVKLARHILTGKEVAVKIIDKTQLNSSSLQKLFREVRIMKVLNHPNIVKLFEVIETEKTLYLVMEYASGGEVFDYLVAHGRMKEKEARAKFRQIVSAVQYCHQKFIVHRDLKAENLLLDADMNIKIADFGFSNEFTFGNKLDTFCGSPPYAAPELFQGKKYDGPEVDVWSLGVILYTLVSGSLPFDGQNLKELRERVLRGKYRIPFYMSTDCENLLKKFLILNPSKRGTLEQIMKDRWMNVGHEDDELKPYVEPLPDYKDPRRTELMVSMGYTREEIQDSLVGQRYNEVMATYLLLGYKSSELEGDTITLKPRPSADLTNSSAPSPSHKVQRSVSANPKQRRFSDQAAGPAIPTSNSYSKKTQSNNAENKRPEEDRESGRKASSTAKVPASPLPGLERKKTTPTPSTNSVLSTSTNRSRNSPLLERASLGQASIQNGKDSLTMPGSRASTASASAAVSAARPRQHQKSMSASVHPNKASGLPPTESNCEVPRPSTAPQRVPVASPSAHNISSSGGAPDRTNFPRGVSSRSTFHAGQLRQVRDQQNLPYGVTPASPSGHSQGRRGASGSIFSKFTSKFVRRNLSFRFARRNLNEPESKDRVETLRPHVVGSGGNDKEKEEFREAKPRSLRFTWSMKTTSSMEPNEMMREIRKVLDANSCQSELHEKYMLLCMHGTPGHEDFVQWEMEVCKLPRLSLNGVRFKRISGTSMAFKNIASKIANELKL
Sequence of Phosphorylase b kinase gamma catalytic chain, skeletal muscle/heart isoform (Homo sapiens) (Q16816 whole entry, looked up, canonical isoform): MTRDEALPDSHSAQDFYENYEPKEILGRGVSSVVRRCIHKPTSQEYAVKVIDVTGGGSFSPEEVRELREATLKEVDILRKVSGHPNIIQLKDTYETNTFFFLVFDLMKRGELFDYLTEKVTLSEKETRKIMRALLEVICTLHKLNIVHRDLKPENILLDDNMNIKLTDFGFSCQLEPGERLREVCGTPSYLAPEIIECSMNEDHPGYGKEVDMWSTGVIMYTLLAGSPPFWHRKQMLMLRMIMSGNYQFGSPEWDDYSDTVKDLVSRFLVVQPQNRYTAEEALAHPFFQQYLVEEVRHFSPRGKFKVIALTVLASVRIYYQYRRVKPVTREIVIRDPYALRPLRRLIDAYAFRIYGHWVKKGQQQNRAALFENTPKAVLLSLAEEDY
Sequence of Serine/threonine-protein kinase pim-2 (Homo sapiens) (Q9P1W9 whole entry, looked up): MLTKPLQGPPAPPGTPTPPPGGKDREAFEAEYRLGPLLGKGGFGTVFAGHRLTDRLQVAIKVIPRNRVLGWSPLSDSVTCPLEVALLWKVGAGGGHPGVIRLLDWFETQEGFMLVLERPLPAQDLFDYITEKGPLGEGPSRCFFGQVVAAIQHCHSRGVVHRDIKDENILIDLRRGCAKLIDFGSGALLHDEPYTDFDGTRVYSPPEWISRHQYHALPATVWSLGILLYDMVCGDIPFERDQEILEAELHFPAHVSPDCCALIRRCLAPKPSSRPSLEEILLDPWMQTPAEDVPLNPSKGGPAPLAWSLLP
Sequence of Serine/threonine-protein kinase SIK2 (Homo sapiens) (Q9H0K1 whole entry, looked up): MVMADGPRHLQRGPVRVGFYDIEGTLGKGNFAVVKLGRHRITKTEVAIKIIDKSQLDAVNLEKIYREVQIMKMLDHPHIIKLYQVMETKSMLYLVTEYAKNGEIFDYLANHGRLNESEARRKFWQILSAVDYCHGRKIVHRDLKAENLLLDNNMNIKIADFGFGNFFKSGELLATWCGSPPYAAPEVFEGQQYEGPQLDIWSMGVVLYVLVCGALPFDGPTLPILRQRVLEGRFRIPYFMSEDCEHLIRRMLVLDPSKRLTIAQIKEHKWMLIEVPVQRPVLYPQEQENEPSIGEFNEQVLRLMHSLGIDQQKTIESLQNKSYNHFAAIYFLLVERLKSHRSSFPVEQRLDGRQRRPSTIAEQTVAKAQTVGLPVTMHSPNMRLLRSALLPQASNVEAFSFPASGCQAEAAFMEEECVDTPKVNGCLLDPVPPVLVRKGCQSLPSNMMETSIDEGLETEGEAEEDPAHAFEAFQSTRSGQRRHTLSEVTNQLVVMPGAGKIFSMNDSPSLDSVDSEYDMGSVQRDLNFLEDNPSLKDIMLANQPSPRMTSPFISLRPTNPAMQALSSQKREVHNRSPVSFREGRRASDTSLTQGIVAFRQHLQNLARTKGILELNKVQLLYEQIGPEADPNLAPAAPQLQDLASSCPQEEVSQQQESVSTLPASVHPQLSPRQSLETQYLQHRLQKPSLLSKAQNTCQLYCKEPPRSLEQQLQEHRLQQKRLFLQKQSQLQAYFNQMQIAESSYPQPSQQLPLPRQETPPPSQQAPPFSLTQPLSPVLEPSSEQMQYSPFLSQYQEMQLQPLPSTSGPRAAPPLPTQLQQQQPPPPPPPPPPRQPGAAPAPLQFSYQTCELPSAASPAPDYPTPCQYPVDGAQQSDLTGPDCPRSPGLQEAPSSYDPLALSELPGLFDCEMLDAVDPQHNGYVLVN
Sequence of Serine/threonine-protein kinase pim-1 (Homo sapiens) (P11309 whole entry, looked up): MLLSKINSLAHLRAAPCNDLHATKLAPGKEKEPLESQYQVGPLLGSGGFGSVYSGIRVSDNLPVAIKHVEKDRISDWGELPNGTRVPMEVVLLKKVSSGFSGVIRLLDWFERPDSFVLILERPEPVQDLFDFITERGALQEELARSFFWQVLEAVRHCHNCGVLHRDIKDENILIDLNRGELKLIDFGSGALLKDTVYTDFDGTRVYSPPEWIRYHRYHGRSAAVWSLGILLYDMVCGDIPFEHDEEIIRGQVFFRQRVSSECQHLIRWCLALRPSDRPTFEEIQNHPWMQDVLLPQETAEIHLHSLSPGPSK

One may read the inhibition as the drop in the measured response relative to a control, in per cent. In the case of `Cc1nn(C)c2cc(N(C)c3ccnc(Nc4cccc(S(N)(=O)=O)c4)n3)ccc12`, the inhibition was 1.25% in [1]; -0.56% in [2]; -0.33% in assay [3]; 3.53% in [4]; 8.04% in [5]; 2.44% in [6]. Moreover, the inhibition in assay [7] was found to be 2.5%; in [8] it was 1.18%; in [9], 0.82%; in [10] it was 0.22%; in assay [11] it was 0.81%; in [12] it was 0.16%. Also, the inhibition in assay [13] is -0.2%; in assay [14], 0.87%; in assay [15], 1.23%; in assay [16] it was 9.49%; in assay [17], 55.3%; in assay [18] it was 7.91%. Besides, the inhibition was found to be 24.3% in assay [19] and 2.88% in [20].

Regarding `CC1=C(C(=O)Nc2ccc3[nH]ncc3c2)C(c2ccc(Cl)c(Cl)c2)CC(=O)N1` (centres undefined), the inhibition in [1] is 3.36%; in [2], -0.49%; in assay [3] it was -1.74%; in [4], 1.04%; in assay [5], 2.45%; in [6], 2.86%. Moreover, the inhibition was -0.26% in assay [7]; -0.12% in assay [8]; 0.22% in assay [9]; 0.05% in [10]; -1.37% in [11]; -0.64% in assay [12]. Also, the inhibition in assay [13] was -1.31%; in [14], 0.08%; in assay [15] it was -1.02%; in [16], 6.5%; in assay [17], 2.84%; in [18], -0.93%. The inhibition was 2.87% in assay [19] and -0.19% in assay [20].

For `Nc1ncnc2occ(-c3ccc(NC(=O)Nc4cccc(C(F)(F)F)c4)cc3)c12`, the inhibition was 3.83% in assay [1]; -0.58% in [2]; 0.31% in assay [3]; 6.3% in assay [4]; 10.2% in assay [5]; 6.43% in [6]. Besides, the inhibition in [7] amounted to 4.64%; in assay [8] it was 1.56%; in [9] it was 2.28%; in assay [10], 0.42%; in assay [11], 0.72%; in assay [12], 0.78%. The inhibition was 0.9% in [13]; 1.67% in [14]; 1.36% in [15]; -0.49% in [16]; 9.69% in assay [17]; 4.8% in assay [18]. Further, the inhibition was determined as 3.6% in assay [19] and 3.95% in [20].

For `COC(=O)Nc1nc2cc(Oc3cccc(NC(=O)Nc4cc(C(F)(F)F)ccc4F)c3)ccc2[nH]1`, the inhibition in [1] was 0.86%; in assay [2], 0.12%; in assay [3], 0.57%; in assay [4], 2.73%; in assay [5], 2.22%; in assay [6] it was -0.89%. Besides, the inhibition is -1.83% in [7]; -0.25% in assay [8]; 0.39% in assay [9]; -0.3% in assay [10]; 0.76% in [11]; 0.14% in assay [12]. The inhibition in assay [13] was 0.51%; in assay [14], -0.26%; in assay [15], -2.14%; in assay [16], 0.37%; in [17] it was 2.51%; in [18], -0.54%. The inhibition in assay [19] was found to be 3.76%.

On to `Fc1cccc(COc2ccc(Nc3ncnc4cc(-c5ccc[nH]5)sc34)cc2Cl)c1`, for which the inhibition in [1] is 2.66%; in assay [2] it was -0.58%; in assay [3], -0.43%; in assay [4], 3.19%; in assay [5], 3.62%; in assay [6], 2.24%. Besides, the inhibition in assay [7] was 2.18%; in assay [8] it was -0.5%; in assay [9], 1.01%; in [10], -3.43%; in [11], -2.72%; in assay [12] it was -0.5%. For the same compound, the inhibition in assay [13] is 1.49%; in assay [14], 0.74%; in assay [15], 0.9%; in assay [16], 3.04%; in assay [17], 8.63%; in assay [18] it was 3.89%. For the same compound, the values for the inhibition in assay [19] and in assay [20] were 7.67% and 2.35%, respectively.

As for `Cc1ccc(C(=O)NC2CCCCC2)cc1-c1ccc(C(=O)NCC2CC2)cc1`, the inhibition is 0.99% in assay [1]; 1.33% in assay [2]; -0.83% in [3]; 0.53% in [4]; -0.89% in assay [5]; 3.98% in assay [6]. Moreover, the inhibition in [7] was 1.55%; in assay [8], -0.39%; in [9] it was 0.56%; in [10], 1.02%; in assay [11] it was 1.66%; in assay [12], 22.2%. Also, the inhibition in [13] is -1%; in assay [14], 0.69%; in assay [15], -0.72%; in assay [16] it was 3.08%; in [17], 8.02%; in assay [18], 2.73%. In addition, the inhibition in [19] was 1.96%; in assay [20], 1.75%.

Regarding `CC(=O)Nc1cccc(C#Cc2cncnc2Nc2ccc(OCc3cccc(F)c3)c(Cl)c2)n1`, the inhibition in [1] is -0.36%; in assay [2], 1.79%; in assay [3], 6.21%; in assay [4], 1.84%; in assay [5], 3.66%; in assay [6], 0.59%. In addition, the inhibition in assay [7] was 6.86%; in assay [8], 1.5%; in assay [9], 0.89%; in assay [10], 0.58%; in assay [11], -0.75%; in [12], 5.22%. For the same compound, the inhibition in assay [13] was 9.04%; in assay [14], 0.35%; in assay [15], 2.24%; in assay [16], -2.62%; in assay [17], -1.96%; in [18], -4.28%. Further, the inhibition is -0.46% in assay [19] and 1.99% in [20].

These data come from ChEMBL document CHEMBL1961873, “Compounds: GSK PKIS; Assays: Nanosyn kinase panel” (2012).
